This note sets out measurements from ChEMBL document CHEMBL3988442, “University of Dundee, Small-Polar-MMV Screening Library” (2021).

Experiment [1] has as its target T1, Aspartate--tRNA(Asp/Asn) ligase (Mycobacterium tuberculosis (strain ATCC 25618 / H37Rv)) (UniProt P9WFW3). Note: in the data most compounds retested in dose-response had high values.
T1 sequence (whole entry): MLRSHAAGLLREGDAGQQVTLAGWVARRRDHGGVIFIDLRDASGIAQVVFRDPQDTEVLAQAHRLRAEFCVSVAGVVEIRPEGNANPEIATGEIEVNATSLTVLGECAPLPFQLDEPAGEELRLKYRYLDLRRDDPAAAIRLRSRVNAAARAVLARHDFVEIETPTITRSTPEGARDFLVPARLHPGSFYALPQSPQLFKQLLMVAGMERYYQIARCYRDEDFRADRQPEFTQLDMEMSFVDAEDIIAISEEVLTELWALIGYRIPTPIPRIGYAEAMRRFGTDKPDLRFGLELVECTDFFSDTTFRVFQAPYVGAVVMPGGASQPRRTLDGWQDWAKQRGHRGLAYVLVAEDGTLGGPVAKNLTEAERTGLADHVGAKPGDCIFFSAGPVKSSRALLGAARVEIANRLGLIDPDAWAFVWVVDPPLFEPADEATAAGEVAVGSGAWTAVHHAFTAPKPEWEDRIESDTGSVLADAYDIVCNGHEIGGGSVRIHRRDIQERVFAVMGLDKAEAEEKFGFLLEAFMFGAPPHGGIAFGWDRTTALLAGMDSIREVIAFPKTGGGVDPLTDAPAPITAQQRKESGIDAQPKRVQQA
In words: Assay for Asp RNA synthetase-1 from Mycobacterium tuberculosis. It counts as functional. More on the design: scale not given: direction of the effect not stated beside the values. The settings on record: 30 µM.

In experiment [2] the target is Shiga toxin 2 (Escherichia coli O157:H7) (UniProt P09385+P09386). In words: E. coli 0.157:H7 Shiga Toxin SOP - stx2 screening assay. It counts as functional. More on the design: scale not given: direction of the effect not stated beside the values. The settings on record: 30 µM.

Regarding `CCc1nnc2n1CCN(C(=O)c1cnc3ccccc3n1)C2`, the Percent Effect in experiment [1] is -4.57%; in experiment [2] it was 0.361%.
With `Cn1cc(CN2CCCn3cnc(COCC4CC4)c3C2)cn1`, the Percent Effect in experiment [1] was 1.66%; in experiment [2] it was -1.47%.
On to `COCCNC(=O)C1(c2ccccc2C)CCOCC1`, for which the Percent Effect in experiment [1] was -1.82%; in experiment [2], 19.2%.
For `Cc1nc(C)n(CC2CCCN2CCOc2ccc(C#N)cc2)n1` (stereo not drawn), the results for the Percent Effect in experiment [1] and in experiment [2] were -3.28% and -0.486%, respectively.
As for `Cc1nc(CN2CCOC(Cn3cncn3)C2)nc2ccccc12` (stereo not drawn), the Percent Effect in experiment [1] was -2.91%; in experiment [2], 16.4%.
`Cc1c[nH]cc1C(=O)N1CCN(Cc2nc(C(C)C)no2)CC1`: the figures for the Percent Effect in experiment [1] and in experiment [2] were -3.47% and 9.19%, respectively.
For `O=C(NCc1cc[nH]n1)NC1CCCN(c2ncccn2)C1` (stereo not drawn) the same measures were -4.43% and -3.98%.
As for `COc1ccc(Cl)cc1C(=O)N1CCCC(n2nc(C)nc2C)C1` (stereo not drawn), the figures for the Percent Effect in experiment [1] and in experiment [2] were -5.94% and 7.05%, respectively.
The like results for `CCc1c(C(=O)NCC(=O)OCC2CC2)cnn1-c1ccc(C)cc1` were, in that order, -5.03% and -6.36%.
For `COc1c(CNCCNC(=O)c2ccco2)c(C)nn1C`, the Percent Effect in experiment [1] is -2.68%; in experiment [2], 14.7%.
As for `CCOC(=O)NC(CNC(=O)c1ccccn1)CC(C)C` (stereo not drawn), the values for the Percent Effect in experiment [1] and in experiment [2] were -2.16% and -4.01%, respectively.
Take `CCc1nc(CCNC(=O)NC2CC2)sc1C`: the Percent Effect was 5.19% in experiment [1] and -0.181% in experiment [2].
Regarding `Cc1nc(C2CCCN(C(=O)c3cccc(S(C)(=O)=O)c3)C2)no1` (stereo not drawn), the Percent Effect in experiment [1] is -2.72%; in experiment [2] it was -6.27%.
For the molecule `COc1cccc(OC)c1C(=O)N1CCN(c2ccccc2F)CC1`, the Percent Effect was found to be 1.49% in experiment [1] and 35.2% in experiment [2].
On to `CN1CCCC1CNC(=O)CCCOCc1ccccc1` (stereo not drawn), for which the Percent Effect in experiment [1] was 0.589%; in experiment [2], 23.4%.
In the case of `Fc1ccccc1CN1C[C@@H](OCc2ccncc2)[C@H]2OCCC[C@H]21`, the Percent Effect in experiment [1] was 2.94%; in experiment [2], -45.1%.
Take `c1nc2c(c(-c3ccsc3)n1)CCN(Cc1ccoc1)CC2`: the Percent Effect in experiment [1] is 8.04%; in experiment [2] it was -46%.
Take `O=C(c1ccc(N2CCCC2)nn1)N1CCCC(n2cccn2)C1` (stereo not drawn): the Percent Effect worked out at 3.23% in experiment [1] and 23.7% in experiment [2].
Consider `Cc1cc(C[C@@H]2COC[C@@H]2NC(=O)Cn2c(=O)oc3ccccc32)on1`, for which the Percent Effect is -0.0288% in experiment [1] and -25.4% in experiment [2].
